What was measured:
Experiment in all cases: log2 ratio of Biotin-Ahx-Ub-VS probe labelling (fragment/DMSO); higher = less target engagement (more negative = stronger competition), active = hit call of the paper (q ≤ 0.05, log2 ratio ≤ -1)
Details in all cases: compound concentration: 200 uM; treatment time: 3 h
USP34 = USP34 (UniProt Q70CQ2)
Method in brief: (§1)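 Labelling with Biotin-Ahx-Ub-VS (0.5 µM final, 1 h) followed a 3 h triplicate treatment of HEK293T lysate (495 µg per sample, Tris/CHAPS/IGEPAL buffer with protease inhibitors) with fragment at 200 µM or vehicle. Labelled DUBs were NeutrAvidin-enriched, digested with LysC and trypsin, and run by diaPASEF LC-MS/MS. The values, average log2 fragment/vehicle ratios by unpaired t-test, come from global-median-normalised Spectronaut label-free quantities. Proteins with ≥2 unique peptides were used.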

USP36 = target: T1, USP36 (UniProt Q9P275)
T1 sequence (whole entry): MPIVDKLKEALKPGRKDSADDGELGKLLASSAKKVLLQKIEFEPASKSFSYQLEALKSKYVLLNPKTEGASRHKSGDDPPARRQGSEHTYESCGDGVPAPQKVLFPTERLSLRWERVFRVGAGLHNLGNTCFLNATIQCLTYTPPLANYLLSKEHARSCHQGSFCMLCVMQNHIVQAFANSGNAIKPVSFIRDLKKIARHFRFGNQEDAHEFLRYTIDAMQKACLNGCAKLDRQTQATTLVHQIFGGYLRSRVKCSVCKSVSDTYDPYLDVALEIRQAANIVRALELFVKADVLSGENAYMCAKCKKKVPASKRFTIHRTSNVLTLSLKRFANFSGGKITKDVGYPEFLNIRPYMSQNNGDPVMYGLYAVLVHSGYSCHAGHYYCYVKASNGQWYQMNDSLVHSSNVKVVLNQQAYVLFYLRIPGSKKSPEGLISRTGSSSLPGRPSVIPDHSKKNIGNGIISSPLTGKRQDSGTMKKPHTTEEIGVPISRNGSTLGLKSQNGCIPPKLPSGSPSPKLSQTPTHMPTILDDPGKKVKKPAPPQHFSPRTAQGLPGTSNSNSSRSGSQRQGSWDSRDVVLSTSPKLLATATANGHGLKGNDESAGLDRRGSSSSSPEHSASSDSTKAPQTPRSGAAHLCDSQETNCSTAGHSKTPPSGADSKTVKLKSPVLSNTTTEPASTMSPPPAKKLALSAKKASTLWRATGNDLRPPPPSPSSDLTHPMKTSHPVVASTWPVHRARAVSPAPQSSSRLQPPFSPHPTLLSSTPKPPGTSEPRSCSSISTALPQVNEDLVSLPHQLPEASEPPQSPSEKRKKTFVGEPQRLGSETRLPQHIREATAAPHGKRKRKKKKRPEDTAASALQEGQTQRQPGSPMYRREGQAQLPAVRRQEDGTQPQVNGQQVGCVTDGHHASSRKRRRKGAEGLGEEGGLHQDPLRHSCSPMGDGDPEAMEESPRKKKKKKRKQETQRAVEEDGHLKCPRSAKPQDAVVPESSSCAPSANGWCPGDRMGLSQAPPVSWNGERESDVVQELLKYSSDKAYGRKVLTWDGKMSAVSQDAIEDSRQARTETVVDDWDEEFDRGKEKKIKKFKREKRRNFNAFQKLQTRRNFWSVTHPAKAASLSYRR
Method in brief: as §1

USP38 = target: T2, USP38 (UniProt Q8NB14)
T2 sequence (whole entry): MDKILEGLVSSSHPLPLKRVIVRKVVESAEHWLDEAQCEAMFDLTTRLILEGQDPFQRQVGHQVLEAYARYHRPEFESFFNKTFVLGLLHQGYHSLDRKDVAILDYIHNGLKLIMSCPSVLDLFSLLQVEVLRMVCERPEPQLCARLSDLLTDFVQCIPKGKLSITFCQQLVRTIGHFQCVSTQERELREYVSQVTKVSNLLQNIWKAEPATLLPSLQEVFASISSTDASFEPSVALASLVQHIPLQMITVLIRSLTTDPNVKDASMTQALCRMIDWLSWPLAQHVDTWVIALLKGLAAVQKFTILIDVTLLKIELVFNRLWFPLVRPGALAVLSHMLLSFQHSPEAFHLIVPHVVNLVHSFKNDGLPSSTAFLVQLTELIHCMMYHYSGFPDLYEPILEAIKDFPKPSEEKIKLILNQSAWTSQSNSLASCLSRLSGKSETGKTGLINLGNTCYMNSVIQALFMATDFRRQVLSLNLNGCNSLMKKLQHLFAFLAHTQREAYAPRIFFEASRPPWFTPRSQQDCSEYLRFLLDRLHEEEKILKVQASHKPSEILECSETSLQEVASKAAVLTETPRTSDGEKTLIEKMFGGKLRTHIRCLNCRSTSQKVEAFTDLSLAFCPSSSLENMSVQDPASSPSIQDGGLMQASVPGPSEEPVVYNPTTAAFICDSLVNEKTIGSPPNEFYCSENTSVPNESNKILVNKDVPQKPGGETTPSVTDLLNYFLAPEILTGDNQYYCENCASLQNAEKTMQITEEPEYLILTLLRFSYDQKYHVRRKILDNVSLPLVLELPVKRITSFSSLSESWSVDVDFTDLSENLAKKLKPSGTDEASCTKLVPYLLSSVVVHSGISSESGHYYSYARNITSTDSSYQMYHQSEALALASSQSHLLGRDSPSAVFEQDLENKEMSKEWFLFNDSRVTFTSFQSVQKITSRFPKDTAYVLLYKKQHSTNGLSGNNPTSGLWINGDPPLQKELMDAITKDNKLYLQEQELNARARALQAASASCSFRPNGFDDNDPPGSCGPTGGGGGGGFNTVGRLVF
Method in brief: as §1

USP39 = target: T3, USP39 (UniProt Q53GS9)
T3 sequence (whole entry): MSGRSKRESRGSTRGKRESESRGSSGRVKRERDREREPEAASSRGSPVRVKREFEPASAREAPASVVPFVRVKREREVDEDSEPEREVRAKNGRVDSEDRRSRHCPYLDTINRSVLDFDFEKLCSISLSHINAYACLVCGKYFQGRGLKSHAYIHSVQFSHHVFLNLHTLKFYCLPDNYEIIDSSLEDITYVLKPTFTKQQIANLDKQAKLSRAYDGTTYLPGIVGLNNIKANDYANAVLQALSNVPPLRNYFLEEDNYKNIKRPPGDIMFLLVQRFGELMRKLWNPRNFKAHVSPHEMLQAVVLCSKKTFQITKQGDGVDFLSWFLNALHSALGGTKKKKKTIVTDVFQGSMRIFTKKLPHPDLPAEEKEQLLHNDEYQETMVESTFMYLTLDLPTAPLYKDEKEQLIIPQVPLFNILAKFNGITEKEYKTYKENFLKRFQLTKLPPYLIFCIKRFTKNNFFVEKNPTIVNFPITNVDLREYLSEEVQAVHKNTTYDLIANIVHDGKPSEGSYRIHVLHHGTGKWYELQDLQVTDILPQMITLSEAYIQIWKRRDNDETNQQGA
Method in brief: as §1

USP4 = target: T4, USP4 (UniProt Q13107)
T4 sequence (whole entry): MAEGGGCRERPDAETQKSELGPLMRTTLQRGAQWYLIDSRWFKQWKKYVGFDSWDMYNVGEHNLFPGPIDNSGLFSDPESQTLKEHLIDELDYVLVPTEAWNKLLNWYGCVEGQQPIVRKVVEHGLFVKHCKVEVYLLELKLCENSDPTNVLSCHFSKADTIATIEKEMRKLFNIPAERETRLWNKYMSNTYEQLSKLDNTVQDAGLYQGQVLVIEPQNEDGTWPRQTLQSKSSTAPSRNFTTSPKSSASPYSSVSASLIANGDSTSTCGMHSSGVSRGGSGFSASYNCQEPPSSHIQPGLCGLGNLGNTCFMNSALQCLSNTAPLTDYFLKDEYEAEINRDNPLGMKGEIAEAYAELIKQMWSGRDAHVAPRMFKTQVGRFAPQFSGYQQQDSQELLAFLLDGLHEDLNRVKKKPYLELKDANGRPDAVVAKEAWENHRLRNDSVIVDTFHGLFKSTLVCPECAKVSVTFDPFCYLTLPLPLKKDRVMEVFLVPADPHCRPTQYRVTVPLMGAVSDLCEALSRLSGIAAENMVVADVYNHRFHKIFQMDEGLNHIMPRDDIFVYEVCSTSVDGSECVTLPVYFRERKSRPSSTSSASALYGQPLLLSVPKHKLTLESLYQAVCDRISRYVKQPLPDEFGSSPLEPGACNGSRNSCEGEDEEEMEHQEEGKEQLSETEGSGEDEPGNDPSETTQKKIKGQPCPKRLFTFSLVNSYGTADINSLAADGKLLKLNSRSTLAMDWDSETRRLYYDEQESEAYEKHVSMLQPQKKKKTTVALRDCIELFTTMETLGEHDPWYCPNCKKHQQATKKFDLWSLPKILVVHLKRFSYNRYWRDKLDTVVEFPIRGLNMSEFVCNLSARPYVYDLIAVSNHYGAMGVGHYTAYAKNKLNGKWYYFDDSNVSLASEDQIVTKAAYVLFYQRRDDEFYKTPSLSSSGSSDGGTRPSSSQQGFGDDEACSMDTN
Method in brief: as §1

Measured: log2 ratio of Biotin-Ahx-Ub-VS probe labelling

Chain of USP34 (Q70CQ2 whole entry, the tested form may be a part): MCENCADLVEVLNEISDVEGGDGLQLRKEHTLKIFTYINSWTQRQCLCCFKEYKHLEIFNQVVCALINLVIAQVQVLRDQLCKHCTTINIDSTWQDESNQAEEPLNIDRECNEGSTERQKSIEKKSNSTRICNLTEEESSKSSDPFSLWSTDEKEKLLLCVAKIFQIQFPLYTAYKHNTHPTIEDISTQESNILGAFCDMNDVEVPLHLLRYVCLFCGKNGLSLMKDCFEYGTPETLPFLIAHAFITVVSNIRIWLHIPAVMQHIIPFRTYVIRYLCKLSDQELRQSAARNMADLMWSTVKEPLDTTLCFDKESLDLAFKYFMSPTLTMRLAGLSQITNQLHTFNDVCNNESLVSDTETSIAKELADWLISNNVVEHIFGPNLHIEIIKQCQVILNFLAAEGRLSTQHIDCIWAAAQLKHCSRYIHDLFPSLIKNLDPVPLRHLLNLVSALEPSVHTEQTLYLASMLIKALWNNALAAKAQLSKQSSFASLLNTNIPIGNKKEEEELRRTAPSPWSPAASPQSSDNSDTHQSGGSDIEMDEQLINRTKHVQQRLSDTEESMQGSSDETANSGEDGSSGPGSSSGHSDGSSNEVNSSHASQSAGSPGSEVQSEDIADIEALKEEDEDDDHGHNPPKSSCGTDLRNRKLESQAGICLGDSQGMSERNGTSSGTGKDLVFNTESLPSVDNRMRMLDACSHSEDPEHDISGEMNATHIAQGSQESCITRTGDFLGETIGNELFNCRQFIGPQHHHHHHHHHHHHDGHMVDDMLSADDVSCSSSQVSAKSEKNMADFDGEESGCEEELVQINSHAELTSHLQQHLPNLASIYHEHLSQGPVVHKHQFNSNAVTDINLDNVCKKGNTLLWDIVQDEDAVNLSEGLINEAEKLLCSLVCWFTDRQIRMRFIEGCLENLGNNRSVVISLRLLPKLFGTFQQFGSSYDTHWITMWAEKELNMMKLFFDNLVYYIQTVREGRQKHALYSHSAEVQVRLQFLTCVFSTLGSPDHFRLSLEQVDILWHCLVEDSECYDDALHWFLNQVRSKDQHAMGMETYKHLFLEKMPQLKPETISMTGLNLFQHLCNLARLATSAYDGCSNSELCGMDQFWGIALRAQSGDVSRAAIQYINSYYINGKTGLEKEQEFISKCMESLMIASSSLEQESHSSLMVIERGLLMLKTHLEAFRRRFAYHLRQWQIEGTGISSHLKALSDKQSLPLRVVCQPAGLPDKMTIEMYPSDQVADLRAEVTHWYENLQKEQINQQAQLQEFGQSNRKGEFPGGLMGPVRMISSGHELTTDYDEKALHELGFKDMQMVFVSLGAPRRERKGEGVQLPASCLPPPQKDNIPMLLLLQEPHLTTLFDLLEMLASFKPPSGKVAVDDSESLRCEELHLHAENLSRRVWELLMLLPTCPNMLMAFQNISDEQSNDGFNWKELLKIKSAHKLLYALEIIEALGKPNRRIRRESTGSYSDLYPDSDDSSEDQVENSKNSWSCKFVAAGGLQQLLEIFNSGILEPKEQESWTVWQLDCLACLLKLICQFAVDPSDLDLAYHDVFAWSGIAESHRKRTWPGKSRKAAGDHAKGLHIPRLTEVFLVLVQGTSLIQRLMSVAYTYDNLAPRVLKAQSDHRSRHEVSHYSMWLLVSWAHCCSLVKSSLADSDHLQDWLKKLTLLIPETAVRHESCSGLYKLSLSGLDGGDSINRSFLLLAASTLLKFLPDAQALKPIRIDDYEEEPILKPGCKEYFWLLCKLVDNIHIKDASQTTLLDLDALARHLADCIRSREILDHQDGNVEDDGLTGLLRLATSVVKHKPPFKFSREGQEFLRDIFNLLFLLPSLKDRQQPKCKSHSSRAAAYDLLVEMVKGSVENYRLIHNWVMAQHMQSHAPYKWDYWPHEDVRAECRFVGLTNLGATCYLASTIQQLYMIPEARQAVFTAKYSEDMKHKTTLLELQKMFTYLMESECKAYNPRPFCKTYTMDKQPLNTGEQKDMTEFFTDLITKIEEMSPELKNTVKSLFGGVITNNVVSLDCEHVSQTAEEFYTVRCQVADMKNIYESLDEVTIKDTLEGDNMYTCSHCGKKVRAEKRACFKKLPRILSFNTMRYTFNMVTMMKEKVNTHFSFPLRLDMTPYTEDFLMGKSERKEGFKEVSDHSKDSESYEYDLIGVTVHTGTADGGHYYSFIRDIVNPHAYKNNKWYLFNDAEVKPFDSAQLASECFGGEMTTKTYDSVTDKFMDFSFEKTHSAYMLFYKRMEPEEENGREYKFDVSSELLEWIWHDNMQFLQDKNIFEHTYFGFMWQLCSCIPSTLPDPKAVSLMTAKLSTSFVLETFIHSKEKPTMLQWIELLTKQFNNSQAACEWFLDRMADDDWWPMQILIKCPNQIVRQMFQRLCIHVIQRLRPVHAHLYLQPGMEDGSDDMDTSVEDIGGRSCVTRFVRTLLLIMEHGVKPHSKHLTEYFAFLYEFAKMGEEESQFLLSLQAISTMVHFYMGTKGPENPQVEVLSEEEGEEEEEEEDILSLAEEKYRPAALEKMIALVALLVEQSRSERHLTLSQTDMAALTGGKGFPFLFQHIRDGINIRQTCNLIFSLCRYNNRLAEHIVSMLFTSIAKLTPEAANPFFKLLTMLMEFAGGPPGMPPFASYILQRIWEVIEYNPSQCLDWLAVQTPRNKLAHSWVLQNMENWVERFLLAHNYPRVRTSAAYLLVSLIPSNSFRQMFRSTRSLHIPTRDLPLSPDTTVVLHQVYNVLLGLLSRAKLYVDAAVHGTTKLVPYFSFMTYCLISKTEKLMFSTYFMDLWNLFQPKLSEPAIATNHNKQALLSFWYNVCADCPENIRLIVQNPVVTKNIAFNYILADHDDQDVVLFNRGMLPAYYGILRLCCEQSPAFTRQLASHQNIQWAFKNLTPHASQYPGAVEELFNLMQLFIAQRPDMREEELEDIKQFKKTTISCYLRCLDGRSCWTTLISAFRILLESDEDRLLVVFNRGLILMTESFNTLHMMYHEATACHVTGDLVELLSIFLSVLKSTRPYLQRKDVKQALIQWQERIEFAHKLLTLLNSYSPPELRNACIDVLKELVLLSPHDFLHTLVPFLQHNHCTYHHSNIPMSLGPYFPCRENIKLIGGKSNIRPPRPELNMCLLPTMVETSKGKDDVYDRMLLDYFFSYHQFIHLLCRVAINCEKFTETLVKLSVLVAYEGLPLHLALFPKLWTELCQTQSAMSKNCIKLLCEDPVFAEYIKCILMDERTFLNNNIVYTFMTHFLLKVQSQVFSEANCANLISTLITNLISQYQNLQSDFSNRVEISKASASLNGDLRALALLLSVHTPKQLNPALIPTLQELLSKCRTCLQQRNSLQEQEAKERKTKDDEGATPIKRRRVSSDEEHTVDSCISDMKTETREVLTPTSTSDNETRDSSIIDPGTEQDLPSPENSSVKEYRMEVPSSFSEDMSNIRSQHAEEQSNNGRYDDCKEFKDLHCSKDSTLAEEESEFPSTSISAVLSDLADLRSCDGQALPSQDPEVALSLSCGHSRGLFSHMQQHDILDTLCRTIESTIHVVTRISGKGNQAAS

Cc1cc(CC(C)NC(=O)CCl)n[nH]1 (stereo not given)
inactive: USP34 -0.00217 | USP36 -0.0115 | USP38 -0.279 | USP39 -0.196 | USP4 -0.0597
